Test results published in PubChem BioAssay (EPA / NIEHS).
Where “and” joins values, the source holds several entries; their conditions need not be identical. Identical values can stand only once. Records with an inconclusive call do not appear. Calls of active or inactive are those of the source. Rule for the calls: active = hit-call score of the fitted dose curve at least 0.9, where 1 is the maximum; inconclusive = response in the unintended direction; inactive = score below 0.9.

Target: human Constitutive Androstane Receptor (CAR), NR1I3 (gene 9970) (UniProt Q14994)
Assay: NVS_NR_hCAR_Antagonist: NovaScreen (NVS) Nuclear Receptor Binding Assay for human Constitutive Androstane Receptor Antagonism (CAR) (AID 2283344)
Protocol: NVS_NR_hCAR_Antagonist is a biochemical, single-readout assay that uses extracted gene-proteins in a cell-free assay. Measurements were taken 1 hour after chemical dosing in a 384-well plate.NVS_NR_hCAR_Antagonist is one of one assay component(s) measured or calculated from the NVS_NR_hCAR_Antagonist assay. It is designed to make measurements of fluorescent resonance energy transfer, a form of binding reporter, as detected with fluorescent resonance energy transfer signals by Time-Resolved Fluorescence Resonance Energy Transfer (TR-FRET) technology.Data from the assay component NVS_NR_hCAR_Antagonist was analyzed into 1 assay endpoint. This assay endpoint, NVS_NR_hCAR_Antagonist, was analyzed in the positive analysis fitting direction relative to DMSO as the negative control and baseline of activity. Using a type of binding reporter, loss-of-signal activity can be used to understand changes in the binding as they relate to the gene NR1I3. Furthermore, this assay endpoint can be referred to as a primary readout, because the performed assay has only produced 1 assay endpoint. To generalize the intended target to other relatable targets, this assay endpoint is annotated to the nuclear receptor intended target family, where the subfamily is non-steroidal.
Binding assays used specific radioligands (tritiated, iodinated) with non-radioactive competitive displacement ligands in agonist or antagonist protocols (as indicated) and various reference compounds and inhibitors to titrate specific binding to receptors and transporters. Most enzyme assays (CYPs, kinases, phosphatases, proteases, HDACs) used recombinant protein and specific substrates (fluorescence mostly, some colorimetric and radioactive) and inhibitors, followed by a biochemical separation of substrate and product. All assays for the biochemical HTS were initially run in duplicate at a single concentration (10 uM for CYP450 assays and 25 uM for all others). […] Each assay was run with positive and negative controls, and concurrent controls on every plate. The follow-up (secondary) screen tested active chemical-pairs in concentration series, as well as a few additional assays not tested in the primary screen, some selected negative inactives, and several cases re-run in the concentration series for confirmatory purposes.

human Constitutive Androstane Receptor (CAR), NR1I3 (gene 9970), sequence (Q14994 whole entry, looked up): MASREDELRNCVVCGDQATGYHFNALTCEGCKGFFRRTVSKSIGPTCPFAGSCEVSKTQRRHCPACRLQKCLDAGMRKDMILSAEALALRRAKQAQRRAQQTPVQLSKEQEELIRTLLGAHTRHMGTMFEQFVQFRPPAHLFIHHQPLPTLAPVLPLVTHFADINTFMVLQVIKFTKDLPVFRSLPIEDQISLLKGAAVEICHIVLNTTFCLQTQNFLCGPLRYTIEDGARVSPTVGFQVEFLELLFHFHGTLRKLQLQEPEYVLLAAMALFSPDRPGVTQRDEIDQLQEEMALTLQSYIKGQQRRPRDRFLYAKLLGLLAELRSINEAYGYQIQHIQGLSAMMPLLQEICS

Row | SMILES | AC50 | outcome
1 | C=CCOC(Cn1ccnc1)c1ccc(Cl)cc1Cl (stereo not given) | 9.8 µM (active) | –
2 | N[C@@H](Cc1cc(I)c(Oc2ccc(O)c(I)c2)c(I)c1)C(=O)O | 20 µM (active) | –
3 | CCCOC(=O)c1ccc(C(=O)OCCC)nc1 | – | inactive
4 | CCCCOCCOCCOCc1cc2c(cc1CCC)OCO2 | – | inactive
5 | CC1(C)C(C=C(Cl)Cl)C1C(=O)OCc1cccc(Oc2ccccc2)c1 (stereo not given) | – | inactive
6 | CC(C)(c1ccc(O)cc1)c1ccc(O)cc1 | 90.5 nM (active) and 367 nM (active) | –
7 | COC(=O)c1ccc(CNS(C)(=O)=O)cc1S(=O)(=O)NC(=O)Nc1nc(OC)cc(OC)n1 | – | inactive
8 | CCOC(=O)NCCOc1ccc(Oc2ccccc2)cc1 | – | inactive
9 | CCCCC(CC)CN1C(=O)C2C3C=CC(C3)C2C1=O (stereo not given) | 12.3 µM (active) | –
10 | O=C(O)C1(C(=O)Nc2ccc(Cl)cc2Cl)CC1 | 9.08 µM (active) | –
11 | CCOC(=O)[C@H](C)Oc1ccc(Oc2nc3ccc(Cl)cc3o2)cc1 | 0.182 µM (active) | –
12 | COC(=O)c1ccccc1C(=O)O | – | inactive
13 | CCCCC(CC)COC(=O)c1ccccc1C(=O)O (stereo not given) | – | inactive
14 | CCCN(CCC)C(=O)SCC | – | inactive
15 | CCC(O)=C1C(=O)CC(C(=O)O)CC1=O (stereo not given) | – | inactive
